Compound activity as filed in PubChem BioAssay.
GALR2 antag: GALR2 (human) receptor antagonism | O43603 | GALR2-expressing cells, antagonist mode | inhibition, % at 4 µM | 140,000 compounds, 0.39% hits | AID 828; in the data active means inhibition above about 27%;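 further: cells stimulated with galanin 1-16 at roughly its EC80; 0% = agonist challenge control and 100% = basal control without agonist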
PLAP act: activators of human placental alkaline phosphatase | P05187 | purified PLAP enzyme, luminescent substrate read-out; hits give high values | activation fold at 20 µM | 96,000 compounds, 1.2% hits | AID 696; in the data active means activation fold above about 2
GALR2 agonist: GALR2 (human) receptor agonism; O43603; GALR2-expressing cells, agonist activation read-out; activation, % (concentration not given with the values); 140,000 compounds, 0.48% hits; in the data active means activation above about 5%, passing the limit was not always enough;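 further: 0% = vehicle buffer wells and 100% = reference agonist at full effect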
S1P2 antag: antagonists of human S1P2 receptor; O95136; cell-based S1P2 antagonist assay, inhibition at 5 uM; inhibition, % at 5 µM; 97,000 compounds, 0.21% hits; in the data active means inhibition above about 45%;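 further: CRE beta-lactamase reporter cells expressing human S1P2 stimulated with S1P; 0% = agonist at EC80 alone and 100% = agonist plus reference antagonist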
Target sequence (O95136 whole entry, looked up): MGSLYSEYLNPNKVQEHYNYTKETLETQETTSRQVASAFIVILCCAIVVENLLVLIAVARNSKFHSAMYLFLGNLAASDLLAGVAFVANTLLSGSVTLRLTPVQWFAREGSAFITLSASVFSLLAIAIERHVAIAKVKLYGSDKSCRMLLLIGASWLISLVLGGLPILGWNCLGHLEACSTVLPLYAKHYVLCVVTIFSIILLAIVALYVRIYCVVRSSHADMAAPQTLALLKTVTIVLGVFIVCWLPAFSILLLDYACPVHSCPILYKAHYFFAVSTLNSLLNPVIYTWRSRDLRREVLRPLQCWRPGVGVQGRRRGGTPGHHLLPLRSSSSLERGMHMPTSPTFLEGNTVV
S1P2 ag: activates the human S1P2 receptor | 97,000 compounds, 0.46% hits | AID 729 | S1P2-expressing cell line, agonist reporter read-out | activation, % at 4.5 µM; in the data active means activation above about 16%;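 further: 0% = vehicle low control and 100% = maximal reference agonist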
* = called active by the depositor; nt = no result shown. Most compounds without a hit are left out; they make up all but 2% or so of the library.

SMILES	GALR2 antag	PLAP act	GALR2 agonist	S1P2 antag	S1P2 ag
CCC(=O)c1cc2c(C)cc(=O)oc2c(C)c1O	3	1	0	-17	119*
Cc1ccccc1CN(c1ccc(C(=O)Nc2cccnc2)cc1)S(C)(=O)=O	1	2.2*	-1	8	-3
Oc1c(C(c2ccco2)N2CCN(C(c3ccccc3)c3ccccc3)CC2)sc2ncnn12 (configuration not stated)	-4	2.1*	-3	-1	-8
Cc1ccc(C(=O)NNC(=O)CSc2nnc(-c3ccncc3)n2C)cc1	8	1.9	-2	15	-3
CCOC(=O)C1=CN(c2cccc(F)c2)C=C(C(=O)OCC)C1c1cc(OC)c(O)c([N+](=O)[O-])c1	-2	1.4	-3	-14	-6
COc1ccc(CC(=O)Nc2cccc(-c3nnc(-c4ccccc4)o3)c2)cc1OC	12	1.2	-1	56*	-6
Cc1cc(N2CCN(c3ccccc3)CC2)nc(-c2ccccc2O)n1	-3	1.2	-2	-17	-1
CCCn1c(N)c(C(=O)CSc2nc3ccccc3n2CCC#N)c(=O)n(C)c1=O	5	0.9	0	-12	26*
COc1cccc(Oc2cn[nH]c2-c2ccc(OC)cc2O)c1	4	2.2*	-3	-1	-8
CCCCCCOC(=O)c1ccc(NC(=O)c2cc(OC)c(OC)c(OC)c2Br)cc1	12	2*	1	0	-7
Clc1ccc(-c2nnc(COc3ncnc4sccc34)o2)cc1	-5	nt	-2	nt	nt
CCCCn1nc(NC(=O)c2cccs2)c2cc3cc(OC)ccc3nc21	1	1.5	6.8*	35	12
CCOC(=O)c1c(C(F)(F)C(F)(F)C(F)(F)C(F)(F)F)n[nH]c1C	2	1.7	-1	-25	-3
COc1ccc(NC(=O)COC(=O)c2cc(OC)c(OC)cc2NC(=O)c2ccco2)cc1OC	0	1.7	0	-20	18*
CCSc1nc2c(c(=O)[nH]1)C(C(C)C)C(C#N)=C(N)O2 (configuration not stated)	6	1	-4	-11	-4
COc1ccc(N(C(=O)Cc2cccs2)C(C(=O)NC2CCCCC2)c2cccn2C)cc1OC (configuration not stated)	-15	nt	-2	-22	-10
CN(C)c1ccc(-c2nn3c(-c4ccc(Cl)cc4Cl)nnc3s2)cc1	-1	1.2	6.0*	nt	nt
O=C(Nc1ccc2c(c1)N(Cc1ccccc1)C(=O)c1ccccc1S2)NC1CC1	-5	2.1*	-2	2	-5
C=CCc1c(C)nc(C)nc1N/N=C/c1ccc([N+](=O)[O-])cc1	-4	1.3	-1	8	-4
Cc1cc(C(=O)NNC(=O)CCCCC(=O)NNC(=O)c2cc(C)[nH]n2)n[nH]1	-7	nt	1	nt	nt
COc1ccc(Oc2nc3ccccc3nc2C(F)(F)F)cc1	5	1	-2	-5	0
O=C(COc1ccc(Cl)cc1Br)NNC(=O)C(=O)N1CCCCC1	3	1.9	21*	-12	-5
CCCCC(CC)Cn1c(N)c(C#N)c2nc3ccccc3nc21 (configuration not stated)	-15	1.2	35*	-61	50*
CC(C)CC1NC(=O)N(CC(=O)N2CCN(S(=O)(=O)c3ccccc3)CC2)C1=O (configuration not stated)	-7	0.9	-3	11	-5
COc1ccc(-c2nc(C#N)c(NCc3cccnc3)o2)cc1OC	-9	1.1	0	-21	4
SMILES	GALR2 antag	PLAP act	GALR2 agonist	S1P2 antag	S1P2 ag
Cc1ccc2sc(NC(=O)c3ccc(N4C(=O)CCC4=O)cc3)nc2c1C	-3	nt	6.7*	nt	nt
COc1cc(C2NC(C(=O)O)CS2)ccc1OCc1ccccc1C#N (configuration not stated)	12	2.1*	-1	nt	nt
O=C(N/N=C/c1ccc[nH]1)c1ccc(Cl)cc1	2	nt	0	nt	nt
C=CCNC(=O)C(=O)NN=C1CCN(C)CC1	-14	1	-1	13	-5
CCOc1ccccc1Nc1nnc(SCC(=O)NC(=O)c2cccn2C)s1	5	nt	3	nt	nt
Cn1c(=O)[nH]c(=O)c2[nH]c(N(Cc3ccccc3)Cc3ccccc3)nc21	-21	1.5	1	56*	5
CN(C)C(=C(C#N)C#N)N1CCN(c2ccc(Cl)c(Cl)c2)CC1	-5	1.2	-1	18	-4
O=C(Nc1ccc(-c2nc3ncccc3o2)cc1)c1ccco1	-19	1	0	12	-4
Cc1cc(C(=O)N/N=C/c2cccnc2)cs1	13	nt	-2	nt	nt
COC(=O)CSc1nnc(Cc2ccccc2)n1-c1ccc(C)cc1	3	nt	-1	-19	-1
COc1ccc(NC(=O)CSc2nc3c(c(=O)n2-c2ccc(C)cc2)SCC3)c(OC)c1	-5	nt	-1	nt	nt
COc1cc2c(cc1OC)CN(c1ccc([N+](=O)[O-])cc1C#N)CC2	4	nt	-1	nt	nt
CC(C)c1ccc(-c2cc(C(=O)N3N=C(C(F)F)CC3(O)C(F)F)c3ccccc3n2)cc1 (configuration not stated)	7	2.1*	-2	8	-6
CCCCNc1cc(=O)n(C)c(=O)[nH]1	12	0.9	-1	-4	38*
Cc1cc(C(=O)CSc2nnnn2C)c(C)n1-c1ccc2c(c1)OCCO2	-8	1.6	0	9	-4
Cc1ccc(NCc2nnc(SCCN3CCCCC3)n2CC2CCCO2)cc1Cl (configuration not stated)	1	2*	-1	20	-4
Nc1nc(SCC(=O)Nc2ccc(Br)cc2F)n[nH]1	11	2*	-3	-4	-2
CC1CC(C)CN(CCCNC(=O)Cc2c(C(=O)O)n(C)c3ccccc23)C1 (configuration not stated)	-10	1	-1	-22	-7
Cc1ccc(NC(=S)NNC(=O)c2nnn(-c3ccccc3)c2C)cc1	-4	nt	-2	nt	nt
COc1cccc(C(=O)N/N=C/c2cn[nH]c2-c2ccc(OC)cc2OC)c1	-1	2.2*	-1	11	-7
Cc1ccc(S(=O)(=O)N2CCN=C2c2ccccc2)cc1C	-8	nt	-2	-10	-3
Cc1sc2nc(SCc3nc4ccccc4[nH]3)n(Cc3ccco3)c(=O)c2c1C	8	1.1	-2	-32	17*
O=C(COc1ccc(C(=O)c2ccccc2)cc1)NCC1CCCCC1	-1	nt	-2	nt	nt
O=C(N/N=C/C=C/c1ccccc1)c1n[nH]c2c1CCC2	-7	2.4*	-1	-4	4
Cc1nnc2n1NC(c1ccc(Cl)cc1)C(C(=O)N(C)C1CCCCC1)S2 (configuration not stated)	4	2.2*	0	13	-3
O=C(CN(c1ccc(F)cc1)S(=O)(=O)c1ccc2c(c1)OCCO2)NCc1ccccn1	7	1.7	-1	-9	-5
CCc1nc(SCC(=O)NNC(=O)C2CCCCC2)c2ccccc2n1	12	1.7	-3	-18	-3
COc1ccc(-c2[nH]ncc2/C=C(\C#N)C(=O)NC2CC2)cc1	0	2.6*	1	-16	1
C=CCNC(=S)NNC(=O)C(CCC(C)C)CC(C)O (configuration not stated)	4	2.7*	1	7	-5
